Reference: PubChem BioAssay (EPA / NIEHS)
Values joined by “and” are separate entries in the source; they are usually repeats but may differ in a detail not shown here. Equal entries are not always repeated. Some structures have more than one record in an assay (separate samples or runs), and their calls can disagree. Active and inactive are the calls of the source. How the source made its calls: active means hit-call score of the fitted dose curve at least 0.9, where 1 is the maximum; inactive means score below 0.9.

Assay: CCTE_Mundy_HCI_Cortical_Synap_Neur_Matur_NeuriteSpotCountPerNeuron: CCTE's Synaptogenesis and Neurite Maturation Assay in rat cortical cells for Neurite Spot Count per Neuron Count, Mundy Lab (AID 2284215)
Experimental: CCTE_Mundy_HCI_Cortical_Synap&Neurite_Matur is a multiplexed, cell-based-readout assay that uses rat primary cortical cells with measurements taken at 288.33 hours after chemical dosing in a microplate: 96-well plate.CCTE_Mundy_HCI_Cortical_Synap_Neur_Matur_NeuriteSpotCountPerNeuron is one of eight components of the CCTE_Mundy_HCI_Cortical_Synap&Neurite_Matur assay. It measures synaptogenesis and neurite maturation related to number of neurite-associated synapses (synaptophysin puncta) per neuron using High Content Imaging of fluorescently labelled markers.[…] Using a type of morphology reporter, loss -of-signal activity can be used to understand developmental effects.
Cells are plated onto 96 well plates and allowed 2 hr for attachment to the substrate. At days in vitro (DIV) 5, Cytosine Arabinoside (AraC) is added to arrest glial cell growth. Chemicals are dosed and a media change is performed at DIV 7 of differentiation and is continued through DIV 12 when the experiment is terminated. Cells are fixed with […] and Hoechst Dye. Cells are stained using Millipore Mouse anti-MAP2MAB3418 (1:800) and Millipore Rabbit anti-Synaptophysinsc-1750 (1:250) primary antibodies and Alexa Fluor-488 goat anti-mouse and AlexaFluor-546 goat anti-rabbit secondary antibodies to label neuronal cell nuclei, synapses and neurites. A Cellomics ArrayScan VTi HCS Reader is used for automated image acquisition and analysis of neurite outgrowth.

**Q.** With `COP(=O)(OC)OC=C(Cl)Cl` as the molecule, how does the AC50 read?
**A.** 49 µM (active)

**Q.** And the outcome?
**A.** inactive

**Q.** Which AC50 does the source give for `CC1(c2ccc(Oc3ccccc3)cc2)OC(=O)N(Nc2ccccc2)C1=O` (stereo not given) here?
**A.** 24.1 µM (active)

**Q.** For `O=S(=O)(O)C(F)(F)C(F)(F)C(F)(F)C(F)(F)C(F)(F)C(F)(F)C(F)(F)C(F)(F)F`, which outcome is on record?
**A.** inactive

**Q.** For `CNC(=O)CSP(=S)(OC)OC`, which outcome is on record?
**A.** inactive

**Q.** What about the AC50 of the same molecule?
**A.** 50 µM (active)

**Q.** Which AC50 does the source give for `O=S1OCC2C(CO1)C1(Cl)C(Cl)=C(Cl)C2(Cl)C1(Cl)Cl` (stereo not given) here?
**A.** 15 µM (active)

**Q.** Which AC50 does the source give for `CC1(C)C(C=C(Cl)Cl)C1C(=O)OC(C#N)c1ccc(F)c(Oc2ccccc2)c1` (stereo not given) here?
**A.** 72 µM (active) and 15 µM (active)

**Q.** With `O=[N+]([O-])/N=C1\NCCN1Cc1ccc(Cl)nc1` as the molecule, how does the outcome read?
**A.** inactive

**Q.** With `COP(=S)(OC)Oc1ccc([N+](=O)[O-])cc1` as the molecule, how does the AC50 read?
**A.** 15 µM (active)

**Q.** With `CC(C)N(C(=O)COc1nnc(C(F)(F)F)s1)c1ccc(F)cc1` as the molecule, how does the outcome read?
**A.** inactive

**Q.** Which outcome does the source give for `O=C(O)C(F)(F)C(F)(F)C(F)(F)C(F)(F)C(F)(F)C(F)(F)C(F)(F)F` here?
**A.** inactive

**Q.** With `O=C(O)COc1ccc(Cl)cc1Cl` as the molecule, how does the outcome read?
**A.** inactive

**Q.** Which AC50 does the source give for `CC[C@H](C)[C@H]1O[C@]2(C=C[C@@H]1C)C[C@@H]1C[C@@H](C/C=C(\C)[C@@H](O[C@H]3C[C@H](OC)[C@@H](O[C@H]4C[C@H](OC)[C@@H](O)[C@H](C)O4)[C@H](C)O3)[C@@H](C)/C=C/C=C3\CO[C@@H]4[C@H](O)C(C)=C[C@@H](C(=O)O1)[C@]34O)O2` (tested in a mixture with another compound) here?
**A.** 1.19 µM (active)

**Q.** For `CCC(C)(C)C(=O)OC1=C(c2ccc(Cl)cc2Cl)C(=O)OC12CCCCC2`, which outcome is on record?
**A.** inactive
